Reference: PubChem BioAssay (NCI)
This is part of a sample that, as a whole, favours compounds with a hit. Of some 83,000 tested, about 20% had one in any assay.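 The test compound was applied at a single concentration to cells in 96-well plates for 48 hours, and percent growth was recorded.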 Active and inactive are the calls of the source. The calls were made as follows: active = growth percent below 10; inactive = the rest.

What was measured:
Test in all cases: NCI-60 one-dose screen, 48 h (100 = growth as untreated, 0 = no growth, -100 = all killed)
Settings in all cases: 10 µM unless noted
[1] = test system: NCI-H23 lung
[2] = test system: NCI-H226 lung
[3] = test system: NCI-H322M lung
[4] = test system: HOP-62 NSCLC
[5] = test system: NCI-H460 lung
[6] = test system: HOP-92 NSCLC
[7] = test system: NCI-H522 lung
[8] = test system: A549/ATCC NSCLC
[9] = test system: 786-0 renal
[10] = test system: COLO 205 colon
[11] = test system: DU-145 prostate
[12] = test system: K-562 leukemia
[13] = test system: MALME-3M melanoma
[14] = test system: MDA-MB-231 breast
[15] = test system: RXF 393 renal
[16] = test system: SF-268 CNS
[17] = test system: SF-295 CNS
[18] = test system: SF-539 CNS
[19] = test system: M14 melanoma
[20] = test system: UACC-257 melanoma

Measured: growth

CCN1CCN(c2cc(C)nc(N(CCCNc3ccnc4cc(Cl)ccc34)Cc3ccc4c(c3)OCO4)n2)CC1
active: [3] 5.48% | [4] -38.8% | [5] 7.01% | [6] -24.9% | [7] -24.5% | [9] -80.2% | [10] -82.6% | [12] -30.4% | [13] -82.2% | [14] -29.5% | [15] -59% | [16] -0.704% | [17] -70% | [18] -88.6% | [19] -82.2%
inactive: [1] 36.8% | [2] 50.7% | [8] 11.5% | [11] 20.1%

c1ccc2c(c1)CCN(NCCN1CCCC1)C2
inactive: [1] 86.7% | [2] 88.8% | [3] 98.2% | [4] 75.4% | [5] 107% | [6] 80.4% | [7] 91.3% | [8] 85.5% | [9] 101% | [10] 91.8% | [11] 110% | [12] 92.2% | [13] 101% | [14] 87% | [15] 99.9% | [16] 96.6% | [17] 98% | [18] 97.7% | [19] 93%

Cc1[nH]c(/C=C2\C(=O)Nc3ccc(F)cc32)c(C)c1C(=O)NC[C@H](O)CN1CCOCC1
active: [10] -8.22% | [13] -7.48% | [15] -17.1% | [19] 7.61%
inactive: [1] 27.1% | [2] 47.8% | [3] 26.2% | [4] 25.7% | [5] 19% | [6] 14.5% | [7] 45.4% | [8] 27.4% | [9] 35.6% | [11] 31.3% | [12] 24% | [14] 29.8% | [16] 40.9% | [17] 64% | [18] 28% | [20] 42.3%

COc1cc(-c2nc(C(=O)Nc3ccc(C)cc3)nn2-c2ccc(F)c(F)c2)cc(OC)c1OC
inactive: [1] 97.1% | [2] 102% | [3] 96% | [4] 86% | [5] 106% | [6] 114% | [7] 48% | [8] 96.2% | [9] 98.6% | [10] 95.8% | [11] 100% | [12] 101% | [13] 89% | [14] 96.1% | [15] 116% | [16] 89.2% | [17] 94% | [18] 107% | [19] 94.6%

CC(C)=CCc1cc2c(cc1O)C1=C(C(=O)C3=C(NCCS3(=O)=O)C1=O)C(C=C(C)C)O2 (stereo unspecified)
inactive: [1] 25.7% | [2] 57.9% | [3] 11.4% | [4] 25.3% | [5] 17.7% | [6] 115% | [8] 65.8% | [9] 58.7% | [10] 29.4% | [11] 41.2% | [14] 12.1% | [15] 57.2% | [17] 91.7% | [18] 20%
active: [7] -4.35% | [12] 8.83% | [13] -42.9% | [16] 0.726% | [19] 3.7%

CC12O[C@H](C[C@@H](OC(=O)CCC(=O)O)[C@H]1O)n1c3ccccc3c3c4c(c5c6ccccc6n2c5c31)C(=O)NC4=O
active: [2] 9.15% | [6] 7.85% | [10] -16.4% | [13] -21.6% | [15] -3.02% | [18] -8.98% | [19] -6.7%
inactive: [1] 12.3% | [3] 34.3% | [4] 13.5% | [5] 20.2% | [7] 21% | [8] 13.8% | [9] 36.8% | [11] 41.8% | [12] 44.5% | [14] 64.3% | [16] 46.4% | [17] 13.1%

CN(N)c1nc2sc3c(c2c(=O)[nH]1)CCCC3
inactive: [1] 93.5% | [2] 101% | [3] 96.9% | [4] 76.6% | [5] 104% | [6] 107% | [7] 89.2% | [8] 81.1% | [9] 98.2% | [10] 100% | [11] 101% | [12] 109% | [13] 88.7% | [14] 102% | [15] 108% | [16] 95.9% | [17] 93% | [18] 98.7% | [19] 98.7%

CC(C)OP(=O)(CCC(=O)c1c[nH]c2ccccc12)OC(C)C
inactive: [1] 96.8% | [2] 94% | [3] 103% | [4] 88.1% | [5] 114% | [6] 95.5% | [7] 86.9% | [8] 68.7% | [9] 109% | [10] 103% | [11] 116% | [12] 95.6% | [13] 97.2% | [14] 106% | [15] 114% | [16] 101% | [17] 104% | [18] 97.4% | [19] 98.4%

N#CC(C#N)=NO
inactive: [1] 92.7% | [2] 94.6% | [3] 92.1% | [4] 85.8% | [5] 108% | [6] 94% | [7] 75% | [8] 73.4% | [9] 99.5% | [10] 113% | [11] 111% | [12] 108% | [13] 99% | [14] 108% | [15] 105% | [16] 100% | [17] 101% | [18] 99.8% | [19] 110%

Cc1cc(N(CCNc2ccnc3cc(Cl)ccc23)Cc2cccs2)nc(Cl)n1
inactive: [8] 15.8% | [11] 23.9% | [16] 19.3%
active: [1] 0.24% | [2] -30.2% | [3] -24.7% | [4] -29.4% | [5] -10.7% | [6] -27.9% | [7] -49.1% | [9] -97.6% | [10] -75.3% | [12] -50.9% | [13] -29.4% | [14] -35.7% | [15] -63.3% | [17] -44.6% | [18] -92.2% | [19] -67.3%

Cc1cc(N2CCCC2)nc(N(CCCNc2ccnc3cc(Cl)ccc23)Cc2ccc3c(c2)OCO3)n1
inactive: [1] 20.9% | [2] 50.4% | [8] 13.2% | [11] 27.9% | [16] 31.2%
active: [3] 8.23% | [4] -17.4% | [5] 5.83% | [6] -36% | [7] -28.1% | [9] -88.8% | [10] -73.8% | [12] -15.4% | [13] -76.9% | [14] 4.2% | [15] -66.1% | [17] -62% | [18] -90.5% | [19] -83.4%

C=CC(=O)Nc1cc(Nc2nccc(-c3cn(C)c4ccccc34)n2)c(OC)cc1N(C)CCN(C)C
active: [1] 8.43% | [2] -50.5% | [3] -5.77% | [4] -23.9% | [5] -54.8% | [6] -15.8% | [7] -68.6% | [8] -43.5% | [9] -87.9% | [10] -81.1% | [11] 9.23% | [12] -40.1% | [13] -82.4% | [14] -68.4% | [15] -84.2% | [16] -15.6% | [17] -41.4% | [18] -90.7% | [20] -79.1% | [19] -79.4%

COC(=O)CCCNc1c(-c2c(O)c(O)cc3c(O)c(-c4c(C)cc5c(-c6nc7ccccn7c6NCCCC(=O)OC)c(O)c(O)cc5c4O)c(C)cc23)nc2ccccn12
active: [1] 6.48% | [5] 6.59% | [7] 1.98% | [18] 2.01%
inactive: [2] 64.8% | [3] 93.2% | [4] 37.1% | [6] 55.3% | [8] 23.4% | [9] 67.6% | [10] 87% | [11] 29.6% | [12] 11% | [13] 39.9% | [14] 56.1% | [15] 32.9% | [16] 25.3% | [17] 26.4% | [19] 60.3%

Cc1cc2c(-c3nc4ccccn4c3N)c(O)c(O)cc2c(O)c1-c1c(C)cc2c(-c3nc4ccccn4c3N)c(O)c(O)cc2c1O
inactive: [2] 26% | [3] 29.3% | [4] 11.3% | [8] 16.4% | [9] 32.4% | [11] 26% | [12] 14.6% | [14] 13.6% | [15] 25.3% | [16] 20.4% | [18] 14.9% | [19] 25.1%
active: [1] 9.67% | [5] 7% | [6] -8.82% | [7] -3.16% | [10] -48.5% | [13] -0.749% | [17] 2.67%

Cc1ccc(NC(=O)NC(=O)CSc2nc3ccccc3nc2C)cc1
active: [9] -16.3%
inactive: [1] 42.6% | [2] 59.4% | [3] 95.1% | [4] 45% | [5] 64.9% | [6] 36.1% | [7] 40.8% | [8] 70.2% | [10] 81.1% | [11] 85% | [12] 44.8% | [13] 71.1% | [14] 73.1% | [15] 90.4% | [16] 86.5% | [17] 43.7% | [18] 65.5% | [19] 74.9%

CC(C)=CCc1cc2c(cc1O)C1=C(C(=O)C3=C(C1=O)S(=O)(=O)CCN3)C(C=C(C)C)O2 (stereo unspecified)
active: [1] -35.9% | [2] -54.1% | [3] -76.2% | [4] -52.7% | [5] -50.4% | [6] -11.7% | [7] -50.8% | [8] -42.4% | [9] -12.3% | [10] -69.8% | [11] -97.1% | [12] 0.919% | [13] -96.1% | [14] 1.47% | [15] -76.2% | [16] -0.0427% | [17] -65.9% | [18] -100% | [19] -89.1%
